Reference: PubChem BioAssay (NCI)
This is part of a sample that, as a whole, favours compounds with a hit. Of some 83,000 tested, about 20% had one in any assay.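 Values shown are percent growth following 48 h exposure of cells in 96-well plates to a single concentration of compound; below 10 was considered active.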 The source made the active and inactive calls.

Tests used:
Assay in all cases: NCI-60 one-dose screen, 48 h (100 = growth as untreated, 0 = no growth, -100 = all killed)
Details in all cases: 10 µM unless noted
[1] = test system: NCI-H23 lung
[2] = test system: NCI-H226 lung
[3] = test system: NCI-H322M lung
[4] = test system: HOP-62 NSCLC
[5] = test system: NCI-H460 lung
[6] = test system: A549/ATCC NSCLC
[7] = test system: 786-0 renal
[8] = test system: COLO 205 colon
[9] = test system: DU-145 prostate
[10] = test system: K-562 leukemia
[11] = test system: MALME-3M melanoma
[12] = test system: MDA-MB-231 breast
[13] = test system: RXF 393 renal
[14] = test system: SF-268 CNS
[15] = test system: SF-295 CNS
[16] = test system: SF-539 CNS
[17] = test system: UACC-257 melanoma
[18] = test system: M14 melanoma
[19] = test system: NCI-H522 lung
[20] = test system: HOP-92 NSCLC

Measured: growth

CCOC(=O)Nc1ccc2nc(Sc3ccc(Cl)cc3)sc2c1
active: [8] -26.4% | [16] 5.63%
inactive: [1] 54.2% | [2] 58.8% | [3] 44.6% | [4] 35.1% | [5] 25% | [6] 42.5% | [7] 49.5% | [9] 35.8% | [10] 21% | [11] 42% | [12] 43.4% | [13] 36.8% | [14] 54.4% | [15] 29.1% | [17] 57.3% | [18] 30%

COc1cccc(N2CCN(c3ncnc4cc[nH]c34)CC2)c1
inactive: [1] 42.8% | [2] 55.1% | [3] 94% | [5] 66.9% | [19] 51.5% | [6] 60.2% | [7] 70.9% | [8] 88.2% | [9] 90.6% | [10] 37.7% | [11] 75.1% | [12] 84.4% | [13] 99.3% | [14] 90.7% | [15] 44.2% | [16] 72.8% | [17] 47.5% | [18] 58.2%

CC1OC(n2c3ccccc3c3c4c(c5c6ccccc6[nH]c5c32)C(=O)N(CCN[C@H]2CCC[C@@H]2N)C4=O)CC(O)C1O (stereo partly specified)
inactive: [1] 33.8% | [2] 40.5% | [3] 54.2% | [19] 16.9% | [6] 25.2% | [7] 50.2% | [8] 11.5% | [9] 44.5% | [10] 10.2% | [11] 45.3% | [12] 37.5% | [13] 63% | [14] 33.5% | [15] 25.6% | [16] 35.3% | [17] 54.9% | [18] 36.1%
active: [5] 2.3%

O=C1SCN(Cc2ccccc2)CN1Cc1ccccc1
inactive: [1] 91.2% | [2] 96.2% | [3] 95.3% | [5] 107% | [19] 26.3% | [6] 99.1% | [7] 114% | [8] 116% | [9] 95.4% | [10] 46.3% | [11] 101% | [12] 86.9% | [13] 108% | [14] 96.2% | [15] 110% | [16] 104% | [17] 70.9% | [18] 99.1%

COc1ccc(-c2cc(C(=O)Nc3ccc(C)cc3)nc3[nH]c(=O)sc23)cc1
inactive: [1] 75.4% | [2] 80.1% | [3] 78.5% | [5] 68.8% | [19] 24.3% | [6] 50.6% | [7] 65.2% | [8] 78.8% | [9] 89.6% | [10] 61.9% | [11] 73.3% | [12] 86.3% | [13] 85.8% | [14] 88.7% | [15] 70.7% | [16] 75.6% | [17] 51.4% | [18] 70.8%

CC(=O)CC(c1ccc([N+](=O)[O-])cc1)c1c(O)c2ccccc2oc1=O (stereo unspecified)
inactive: [1] 106% | [2] 93.9% | [3] 98.7% | [5] 104% | [19] 97.3% | [6] 95.7% | [7] 95.4% | [8] 112% | [9] 106% | [10] 104% | [11] 98.3% | [12] 95.9% | [13] 108% | [14] 99% | [15] 104% | [16] 97.1% | [17] 120% | [18] 102%

CN1C2CCC1/C(=C\c1ccc(Cl)cc1)C(=O)/C2=C/c1ccc(Cl)cc1
inactive: [1] 62.4% | [2] 73.8% | [3] 72.4% | [5] 47% | [19] 54.7% | [6] 63.7% | [7] 75.4% | [8] 41.7% | [9] 41.8% | [10] 34.3% | [11] 73.7% | [12] 67% | [13] 87.2% | [14] 60.5% | [15] 77.4% | [16] 91.5% | [17] 60.9% | [18] 63.8%

N/C(=N\OC(=O)c1ccccc1)C(C(=O)NOC(=O)c1ccccc1)C1CCCCC1 (stereo unspecified)
inactive: [1] 49.3% | [2] 100% | [3] 84.7% | [5] 34.5% | [7] 76% | [8] 77.3% | [9] 57.7% | [11] 85.3% | [12] 81.8% | [13] 82.1% | [14] 31.9% | [15] 41.6% | [16] 75.1% | [17] 92.2% | [18] 75.2%
active: [19] -46.9% | [6] 1.51% | [10] 2.85%

CC(C)CCC(=O)[C@@H](C)[C@H]1[C@@H](OC2OCC(O)C(O)C2NS(C)(=O)=O)C[C@H]2[C@@H]3CC=C4C[C@@H](O)CC[C@]4(C)[C@H]3CC[C@]12C (stereo partly specified)
inactive: [1] 56.8% | [2] 52.4% | [3] 68.5% | [5] 12.1% | [19] 20.7% | [6] 33.4% | [9] 49% | [12] 43.8%
active: [7] -32% | [8] -0.62% | [10] 2.65% | [11] 8.83% | [13] -65.1% | [14] 9.17% | [15] -60.9% | [16] -41.2% | [17] -42.8% | [18] -53.1%

O=C(Nc1cccc(C2=NCCN2)c1)c1ccc(N=Nc2ccc(C(=O)Nc3cccc(C4=NCCN4)c3)cc2)cc1
inactive: [1] 44.3% | [2] 81.5% | [3] 64.7% | [5] 41.9% | [19] 36.2% | [6] 33.9% | [7] 69.2% | [8] 64.5% | [9] 59.1% | [10] 51.8% | [11] 29.7% | [12] 73.1% | [13] 105% | [14] 54.2% | [15] 82.4% | [16] 74% | [17] 55.4% | [18] 64.9%

COc1ccccc1-[n+]1cc(-c2ccc(-c3ccccc3)cc2)n2c1CCCCC2
inactive: [2] 21.8% | [3] 20% | [6] 10.3% | [7] 18.5% | [9] 20.7% | [10] 10.5% | [12] 19.1% | [13] 15.2% | [14] 21.2% | [16] 18.2% | [18] 11.1%
active: [1] 2.82% | [5] 7.28% | [19] -12% | [8] -7.92% | [11] 0.879% | [15] -1.81% | [17] -22.9%

CCOC(=O)c1ccc(NC(=O)CSC(N)=O)cc1
inactive: [1] 95.8% | [2] 116% | [3] 112% | [5] 101% | [19] 72.8% | [6] 98% | [7] 86.6% | [8] 98.3% | [9] 114% | [10] 103% | [11] 145% | [12] 95.9% | [13] 129% | [14] 110% | [15] 101% | [16] 96.4% | [17] 107% | [18] 94.8%

Nc1nc(N)c2cc(NCc3ccc(Cl)c(Cl)c3)ccc2n1
active: [1] -88% | [2] -74.8% | [3] -79% | [5] -75.7% | [19] -69.8% | [6] -90.2% | [7] -89.7% | [8] -90.7% | [9] -94.8% | [10] -62.2% | [11] -64.9% | [12] -86.8% | [13] -82.7% | [14] -83.2% | [15] -80.5% | [16] -89.9% | [17] -83% | [18] -84%

CCN(CC)CCCCCCCCNc1c2ccc(Cl)cc2nc2ccc(OC)cc12
active: [1] -43.8% | [2] -21.4% | [3] -39.2% | [5] -51.6% | [20] -75.9% | [7] -88.8% | [8] -84.6% | [9] -66.6% | [10] -39.3% | [11] -65.6% | [12] -72.2% | [13] -92.8% | [14] -73.2% | [15] -76% | [16] -82% | [18] -82.4%

Cc1cccc2nc3ccccc3c(Nc3ccc(NS(C)(=O)=O)cc3)c12
inactive: [1] 57.8% | [3] 92.8% | [5] 10.1% | [7] 38.2% | [8] 51.1% | [9] 23.1% | [10] 35.1% | [11] 40.4% | [12] 72.9% | [13] 55.4% | [14] 57.9% | [15] 21.6% | [16] 39.6% | [18] 70.7%
active: [2] 5.12% | [20] -3.43%

COc1ccc(-c2conc2-n2nc(-c3ccccc3)nc2-c2ccccc2)cc1
inactive: [1] 98.3% | [2] 89.7% | [3] 97.6% | [5] 120% | [19] 89.7% | [6] 114% | [7] 107% | [8] 112% | [9] 119% | [11] 105% | [12] 94% | [13] 113% | [14] 122% | [15] 98.8% | [16] 107% | [17] 115% | [18] 98.6%

O=C(NCCN1CCCC1)n1cc(-c2ccncc2)c(-c2cc(O)cc(Cl)c2)n1
active: [11] 9.44%
inactive: [1] 102% | [2] 93.9% | [3] 115% | [5] 99.2% | [19] 98.6% | [6] 101% | [7] 79.2% | [8] 76.4% | [9] 104% | [10] 82% | [12] 80.8% | [13] 75.5% | [14] 92.6% | [15] 125% | [16] 77.9% | [17] 43.4% | [18] 25.4%
